The source of these data is PubChem BioAssay (Tox21).

Each structure is given as a SMILES string. Where “and” joins values, the source holds several entries; their conditions need not be identical. Equal values may be shown once. A number with no mark means an inactive call. Records with an inconclusive call do not appear. Calls of active or inactive are those of the source. Unless noted, calls follow the shape of the dose curve; as a rule, active = well fitted curve in the direction sought with a large enough effect in the repeat runs; inconclusive = weak or mixed curves; inactive = no such curve, though single readings can be large; an effect the other way counts as inactive or inconclusive.

The target of assay [1] is Luciferin 4-monooxygenase (Photinus pyralis) (UniProt P08659). In words: qHTS assay to identify small molecule inhibitors of firefly luciferase (AID 1224835). Also: nearly all actives have a fitted effect of over 25% in size. Also: potency is read from the fitted curve at half-maximal effect. In short, it runs like this: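 Inhibition of purified Photinus luciferase is measured by luminescence. Substrate levels (D-luciferin, ATP) sit at their KM values. Each compound is tested in a concentration series.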
For orientation: In qHTS, concentration-response curves come from the screen itself.

Assay [2] can be described thus: qHTS assay to identify small molecule agonists of the constitutive androstane receptor (CAR) signaling pathway - cell viability counter screen (AID 1224836). Also: nearly all actives have a fitted effect of over 45% in size. In short, it runs like this: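 Compound titrations (15 concentrations) went onto HepG2-CYP2B6-hCAR cells 4 h after seeding, alongside PK11195 at a final 0.75 uM; a 23 h, 37 C/5% CO2 incubation preceded CellTiter-Fluor viability measurement.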

Assay [3] can be described thus: qHTS assay to identify small molecule antagonists of the constitutive androstane receptor (CAR) signaling pathway - cell viability counter screen (AID 1224837). Also: nearly all actives have a fitted effect of over 45% in size. In short, it runs like this:
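HepG2 cells stably carrying hCAR and CYP2B6-2.2kb reporter, stimulated with 50 nM CITCO and compounds at 15 concentrations for 23 h at 37 C. Viability measured by CellTiter-Fluor fluorescence.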

The target in assay [4] is Nuclear receptor subfamily 1 group I member 3 (Homo sapiens) (UniProt Q14994). In words: qHTS assay to identify small molecule antagonists of the constitutive androstane receptor (CAR) signaling pathway (AID 1224838). Also: nearly all actives have a fitted effect of over 40% in size. In short, it runs like this:
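HepG2 cells stably carrying hCAR and a CYP2B6-2.2kb luciferase reporter, seeded 4 hrs before compound (15 concentrations). Stimulated with 50 nM CITCO for 24 hr at 37 C. ONE-Glo luminescence read after 30 min at room temperature.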

The target is the same in assay [5]. In words: qHTS assay to identify small molecule agonists of the constitutive androstane receptor (CAR) signaling pathway (AID 1224839). Also: nearly all actives have a fitted effect of over 15% in size. Also: potency is read from the fitted curve at half-maximal effect. In short, it runs like this: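 In this screen, CAR-driven CYP2B6 promoter activity is measured by luminescence in HepG2-CYP2B6-hCAR cells after 24 h with test compounds and 0.75 uM PK11195 (final concentration).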
The nature of assay [6]: qHTS assay to identify small molecule antagonists of the estrogen related receptor signaling pathway with the pleiotropic PPARgamma coactivator (PGC) from Tox21 10K library (AID 1224841; call rule not given here; also: actives are mostly falling curves and most rising ones were filed inactive; nearly all actives have a fitted effect of over 50% in size). In short, it runs like this: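 PGC/ERR cell line, 2,000 cells/well, pre-incubated 6 hours at 37 C, then exposed to compounds for 18 hours at 37 C; luciferase read with One-Glo luminescence after 30 min at room temperature.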

Assay [7] in a line: qHTS assay to identify small molecule agonists of the estrogen related receptor signaling pathway with the pleiotropic PPARgamma coactivator (PGC) from Tox21 10K library (AID 1224842). Also: nearly all actives have a fitted effect of over 15% in size. In short, it runs like this: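 Luminescence from One-Glo (30 min, room temperature) measured after PGC/ERR cells had 18 h at 37 C with pinned compound (23 nL in DMSO). Cells had been seeded at 2,000 per well and pre-incubated 6 h.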

Assay [8] deals with Thyrotropin receptor (Homo sapiens) (UniProt P16473). In words: qHTS assay to identify small molecule agonists of the thyroid stimulating hormone receptor (TSHR) signaling pathway (AID 1224843; calls by dose curve; also: nearly all actives have a fitted effect of over 45% in size). In short, it runs like this: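 HEK293 cells stably bearing the thyrotropin receptor were plated at 800 cells/well and challenged with compound (30 min, RT). Accumulated cAMP was quantified via cAMP-d2 competing for cryptate-tagged antibody.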

Assay [9] can be described thus: qHTS assay to identify small molecule agonists of the hypoxia (HIF-1) signaling pathway - cell viability counter screen (AID 1224844; calls by dose curve; also: nearly all actives have a fitted effect of over 50% in size). In short, it runs like this: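 HRE-bla ME-180 cells, 2,000/well in 0.5% dialyzed FBS medium, treated 17 h at 37C with compounds. Viability read in the same wells as the bla reporter, by CellTiter-Glo luminescence after 30 min at room temperature.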

A short description of assay [10]: qHTS assay to identify small molecule agonists of H2AX (AID 1224845; active = well fitted activation curve with a large enough effect in the signal ratio in the repeat runs, not every such curve was filed as active; the % refers to the signal ratio). In short, it runs like this:
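Phospho-H2AX Ser139 measured by HTRF (ex 320 nm; em 665 and 620 nm) after 24 hr antibody incubation. Compounds, 15 concentrations, 0.76% DMSO, were applied to CHO-K1 cells for 3hr at 37C before lysis.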

The nature of assay [11]: qHTS assay to identify small molecule agonists of the hypoxia (HIF-1) signaling pathway (AID 1224846; active = well fitted activation curve with a large enough effect in the signal ratio in the repeat runs, not every such curve was filed as active; the % refers to the signal ratio). In short, it runs like this: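 HRE-bla ME-180 beta-lactamase reporter cells in medium with 0.5% dialyzed FBS, pre-incubated 5 h then exposed to compounds 17 h at 37C, 5% CO2; reporter induction read with CCF4-AM FRET substrate.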
Assay [12] can be described thus: qHTS assay to identify small molecule agonists of H2AX - cell viability counter screen (AID 1224847; calls by dose curve; also: top concentration of the series differs between compounds; nearly all actives have a fitted effect of over 30% in size). In short, it runs like this:
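Read-out: CellTiter-Glo luminescence, 30 min RT. Cells: wild-type CHO-K1, 1000/well, 10% FBS, plated overnight at 37C. Treatment: 15 concentrations, 3 hr, 37C, 0.76% DMSO.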

A short description of assay [13]: qHTS assay to identify small molecule antagonists of the estrogen related receptor (ERR) signaling pathway from Tox21 library (AID 1224848). Also: nearly all actives have a fitted effect of over 50% in size. In short, it runs like this: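 Reading was by luminescence 30 min after ONE-Glo addition. Before that, ERR cells at 2,000 per well had rested 6 h at 37 C/5% CO2 and then received pin-tooled compounds in DMSO for 18 h at 37 C.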

The nature of assay [14]: qHTS RealTime-Glo MT Cell Viability Assay in HepG2 cells - 24 hour (AID 1224867). Also: nearly all actives have a fitted effect of over 50% in size. In short, it runs like this:
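HepG2 cells (600/well) were dispensed with RealTime-Glo reagents, incubated 5 h at 37 °C, then treated with compounds in DMSO for up to 40 h. Nonlytic NanoLuc luminescence reflecting viable cells was read at each stated time point.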

Assay [15] is described as follows: qHTS RealTime-Glo MT Cell Viability Assay in HEK293 cells - 32 hour (AID 1224868). Also: nearly all actives have a fitted effect of over 50% in size. Also: potency is read from the fitted curve at half-maximal effect. In short, it runs like this: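 HEK293 cells seeded with NanoLuc/prosubstrate reagent, rested 5 h at 37 C, then dosed and kept at 37 C up to 40 h. Nonlytic real-time luminescence from viable cells read at 0, 8, 16, 24, 32 and 40 h.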
Assay [16] can be described thus: A CellTox Green Cytotoxicity Assay to monitor cytotoxicity in HEK293 cells - 0 hour (AID 1224869). Also: nearly all actives have a fitted effect of over 50% in size. In short, it runs like this:
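HEK293 cells, 600/well, were preincubated 5 hours and then exposed to compounds at 37 C for up to 40 hours. A cell-impermeant cyanine dye staining dead-cell DNA was read by fluorescence at 0, 8, 16, 24, 32 and 40 h time points.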

Assay [17] is described as follows: qHTS RealTime-Glo MT Cell Viability Assay in HepG2 cells - 40 hour (AID 1224870). Also: nearly all actives have a fitted effect of over 50% in size. In short, it runs like this: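 Real-time viability: cells seeded at 600 per well together with NanoLuc and cell-permeant prosubstrate, compounds added after 5 h incubation. Luminescence tracked at 0, 8, 16, 24, 32 and 40 h of exposure.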
Assay [18] can be described thus: qHTS assay to identify small molecule antagonists of the estrogen related receptor signaling pathway with the pleiotropic PPARgamma coactivator (PGC) from Tox21 10K library - cell viability counter screen (AID 1224840; active = well fitted cell-killing curve with a large enough effect in the repeat runs, not every such curve was filed as active; also: nearly all actives have a fitted effect of over 40% in size). In short, it runs like this: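 PGC/ERR cells (2,000/well) plated 6 h, then compound-treated for 17.5 h at 37 C. Viability measured by CellTiter-Fluor fluorescence after 30 min at 37 C, multiplexed with the pathway assay.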

Assay [19] is described as follows: qHTS assay to identify small molecule agonists of the estrogen related receptor (ERR) signaling pathway from Tox21 library (AID 1224849; calls by dose curve; also: nearly all actives have a fitted effect of over 15% in size). The following applies: ERR reporter cell line, ONE-Glo luciferase, 18 h; at 92.4 µM (top of the series) unless noted. In short, it runs like this:
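ERR reporter cells (NTP line) pre-incubated 6 hours at 37 C, then exposed to compounds for 18 hours at 37 C. ONE-Glo luciferase luminescence was read after 30 minutes at room temperature.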
% is scaled to controls: 0 for no effect and ±100 for the full control effect.

Nuclear receptor subfamily 1 group I member 3 (Homo sapiens), sequence (Q14994 whole entry, looked up): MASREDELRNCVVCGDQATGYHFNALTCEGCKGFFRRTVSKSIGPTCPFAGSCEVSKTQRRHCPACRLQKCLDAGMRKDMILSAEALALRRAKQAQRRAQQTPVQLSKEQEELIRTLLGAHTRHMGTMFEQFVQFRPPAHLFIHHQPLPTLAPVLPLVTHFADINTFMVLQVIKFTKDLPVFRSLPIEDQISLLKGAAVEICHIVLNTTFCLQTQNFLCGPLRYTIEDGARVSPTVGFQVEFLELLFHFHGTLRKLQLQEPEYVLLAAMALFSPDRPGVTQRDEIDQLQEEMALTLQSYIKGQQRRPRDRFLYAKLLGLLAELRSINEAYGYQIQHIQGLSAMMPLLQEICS
Thyrotropin receptor (Homo sapiens), sequence (P16473 whole entry, looked up): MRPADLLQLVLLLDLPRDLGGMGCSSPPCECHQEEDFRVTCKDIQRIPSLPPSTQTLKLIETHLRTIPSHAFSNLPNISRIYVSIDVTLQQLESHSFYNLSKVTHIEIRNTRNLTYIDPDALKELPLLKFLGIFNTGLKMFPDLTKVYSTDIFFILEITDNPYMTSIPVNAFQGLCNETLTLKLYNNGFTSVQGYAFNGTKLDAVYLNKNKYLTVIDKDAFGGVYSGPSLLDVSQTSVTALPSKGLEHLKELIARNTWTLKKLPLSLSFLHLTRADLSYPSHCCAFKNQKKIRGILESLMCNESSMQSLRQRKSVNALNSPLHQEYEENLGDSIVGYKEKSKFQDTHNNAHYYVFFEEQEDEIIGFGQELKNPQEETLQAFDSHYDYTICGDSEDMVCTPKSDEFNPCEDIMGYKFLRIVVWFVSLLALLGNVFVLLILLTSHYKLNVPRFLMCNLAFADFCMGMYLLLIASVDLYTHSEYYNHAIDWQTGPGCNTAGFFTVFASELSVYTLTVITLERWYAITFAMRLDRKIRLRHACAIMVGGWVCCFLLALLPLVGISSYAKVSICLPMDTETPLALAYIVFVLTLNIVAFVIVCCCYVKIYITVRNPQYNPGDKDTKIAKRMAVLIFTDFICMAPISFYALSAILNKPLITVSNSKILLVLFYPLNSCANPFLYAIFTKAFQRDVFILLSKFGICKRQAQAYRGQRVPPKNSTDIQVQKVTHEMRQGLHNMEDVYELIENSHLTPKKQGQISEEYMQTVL
Luciferin 4-monooxygenase (Photinus pyralis), sequence (P08659 whole entry, looked up): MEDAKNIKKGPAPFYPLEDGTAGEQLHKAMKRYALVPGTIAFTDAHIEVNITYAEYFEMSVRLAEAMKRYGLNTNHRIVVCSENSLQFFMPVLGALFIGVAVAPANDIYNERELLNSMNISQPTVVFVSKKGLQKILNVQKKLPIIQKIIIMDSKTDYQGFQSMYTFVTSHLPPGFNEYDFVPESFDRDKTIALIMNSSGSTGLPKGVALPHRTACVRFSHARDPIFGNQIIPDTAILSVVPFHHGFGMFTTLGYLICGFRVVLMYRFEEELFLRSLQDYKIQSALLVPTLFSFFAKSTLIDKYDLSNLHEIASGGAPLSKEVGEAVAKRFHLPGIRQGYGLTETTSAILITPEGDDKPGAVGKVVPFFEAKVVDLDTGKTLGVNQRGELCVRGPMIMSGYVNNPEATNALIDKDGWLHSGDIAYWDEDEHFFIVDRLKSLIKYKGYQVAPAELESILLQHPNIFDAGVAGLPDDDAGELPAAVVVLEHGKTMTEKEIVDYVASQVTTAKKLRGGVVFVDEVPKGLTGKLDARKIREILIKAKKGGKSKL

With `N=C(N)c1ccc(OCCCOc2ccc(C(=N)N)cc2)cc1`, the Potency entry in assay [1], in [2], in [3], in assay [4], in [5] and in assay [6] was “inactive” throughout. Moreover, the Potency result in [8], in assay [9], in [12], in assay [13], in assay [14] and in assay [15] was “inactive” throughout. The Potency result in assay [16] and in assay [17] was “inactive” throughout. Moreover, the compound was classed as inactive in [7], in assay [10] and in assay [11].
Turning to `C=CCOCC(CC)(CO)COCC=C`, the Potency entry in [1], in assay [2], in assay [3], in assay [4], in [18] and in assay [6] was “inactive” throughout. Also, the Potency result in assay [8], in assay [9], in assay [12], in [13], in [14] and in [15] was “inactive” each time. The Potency entry in assay [16] and in assay [17] was “inactive” each time. The compound was called inactive in assay [7], in [10] and in assay [11]. In addition, the activity change, positive = activation in assay [19] is 4.88%.
On to `c1ccc([C@H]2CN3CCSC3=N2)cc1`, for which the Potency result in assay [1], in assay [2], in [4], in [5], in assay [18] and in assay [9] was “inactive” in each case. Further, the Potency entry in assay [12], in assay [14], in [15], in assay [16] and in assay [17] was “inactive” in each case. Besides, in assay [10], the result was inactive.
Turning to `Nc1cc(=O)[nH]c(N)n1`, the Potency entry in [1], in assay [2], in assay [3], in assay [4], in assay [18] and in assay [8] was “inactive” each time. For the same compound, the Potency entry in assay [9], in [12], in assay [14], in assay [15] and in assay [16] was “inactive” each time. Further, the compound was classed as inactive in assay [10].
Consider `CC(C)(C)c1ccc(O)c(O)c1`, for which the Potency in assay [1] was 32.8 µM (active) and 22.4 µM (active); in assay [5] it was 63.2 µM (active) and 24.3 µM (active); in assay [15], 20.2 µM (active) and 13.8 µM (active). The Potency entry in assay [2], in assay [3], in assay [4], in [9], in assay [12] and in [16] was “inactive” each time. Moreover, in assay [17], the Potency entry was “inactive”.
As to `CCOC(=O)C(=O)OCC`, the Potency result in [1], in assay [2], in [3], in assay [4], in assay [18] and in [6] was “inactive” in each case. Besides, the Potency entry in assay [8], in assay [9], in assay [12], in [13], in [14] and in assay [15] was “inactive” in each case. Besides, the Potency result in [17] is “inactive”. Moreover, the compound was classed as inactive in assay [7], in [10] and in assay [11].
On to `CCOC(=O)c1c(C)n(C)c2ccc(O)cc12`, for which the Potency result in [1], in assay [2], in assay [3], in [4], in assay [6] and in assay [8] was “inactive” throughout. Also, the Potency result in [9], in assay [12], in assay [13], in [14], in [15] and in assay [17] was “inactive” each time. The result in assay [7] and in [11] was inactive. Besides, the activity change, positive = activation in [19] was -9.16% [at 42.5 µM].
